Publication PMC7862700, “An all-to-all approach to the identification of sequence-specific readers for epigenetic DNA modifications on cytosine”

Tests used:
Experiment in all cases: DAPPL (digital affinity profiling via proximity ligation, sequencing); 10 mM Tris-HCl pH 7.5, 50 mM NaCl, 1 mM DTT, 4% glycerol, room temperature, 30 min; GST-TFs on glutathione beads, 16-mer random dsDNA library, 0.1% formaldehyde crosslink after washing; high values mean tight binding
FLI1 = target: T1, FLI1 (Homo sapiens, UniProt Q01543 1-452); conditions: protein: recombinant; tags: N-terminal GST; dsDNA, one strand shown
T1 sequence: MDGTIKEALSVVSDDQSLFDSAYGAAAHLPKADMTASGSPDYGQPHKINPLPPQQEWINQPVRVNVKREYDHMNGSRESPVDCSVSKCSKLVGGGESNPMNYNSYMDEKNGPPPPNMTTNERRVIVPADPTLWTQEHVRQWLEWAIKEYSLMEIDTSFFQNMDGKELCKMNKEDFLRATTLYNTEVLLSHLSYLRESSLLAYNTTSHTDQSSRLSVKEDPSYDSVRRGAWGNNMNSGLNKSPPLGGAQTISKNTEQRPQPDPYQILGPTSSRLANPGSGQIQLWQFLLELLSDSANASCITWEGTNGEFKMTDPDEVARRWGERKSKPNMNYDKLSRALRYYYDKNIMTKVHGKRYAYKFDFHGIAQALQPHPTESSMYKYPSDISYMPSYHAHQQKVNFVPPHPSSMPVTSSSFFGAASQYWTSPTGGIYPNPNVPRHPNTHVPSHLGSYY
How it was run: (§1)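 Human transcription factors carrying a GST fusion were produced in yeast, bound to glutathione beads, tagged with DNA barcodes and pooled together with a tag-only sample. Each pool was held with 200 nmole of a random double-stranded 16-mer DNA library in Tris/NaCl/DTT/glycerol buffer for 30 min at room temperature, then washed, crosslinked in 0.1% formaldehyde, proximity-ligated with BsaI/T4 ligase (1 h, 37 °C), PCR-amplified and sequenced on an Illumina NextSeq500. Binding signal is the read frequency of each hexamer for a given factor divided by its frequency in the tag-only sample.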

ELK1 = target: T2, ELK1 (Homo sapiens, UniProt P19419 1-428); conditions: protein: recombinant; tags: N-terminal GST; dsDNA, one strand shown
T2 sequence: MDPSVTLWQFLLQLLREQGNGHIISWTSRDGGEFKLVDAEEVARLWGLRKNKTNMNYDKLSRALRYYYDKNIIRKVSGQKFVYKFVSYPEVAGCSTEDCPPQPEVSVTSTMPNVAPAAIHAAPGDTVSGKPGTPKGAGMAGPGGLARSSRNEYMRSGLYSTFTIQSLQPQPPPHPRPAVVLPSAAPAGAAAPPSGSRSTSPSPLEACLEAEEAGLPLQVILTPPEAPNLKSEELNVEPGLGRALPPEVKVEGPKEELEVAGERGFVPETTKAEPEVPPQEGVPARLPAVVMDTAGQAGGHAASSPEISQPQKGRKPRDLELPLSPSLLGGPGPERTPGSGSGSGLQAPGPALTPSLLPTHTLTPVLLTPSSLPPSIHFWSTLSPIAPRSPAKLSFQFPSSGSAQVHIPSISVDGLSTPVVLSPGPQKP
How it was run: as §1

GABPA = target: T3, GABPA (Homo sapiens, UniProt Q06546 1-454); conditions: protein: recombinant; tags: N-terminal GST; dsDNA, one strand shown
T3 sequence: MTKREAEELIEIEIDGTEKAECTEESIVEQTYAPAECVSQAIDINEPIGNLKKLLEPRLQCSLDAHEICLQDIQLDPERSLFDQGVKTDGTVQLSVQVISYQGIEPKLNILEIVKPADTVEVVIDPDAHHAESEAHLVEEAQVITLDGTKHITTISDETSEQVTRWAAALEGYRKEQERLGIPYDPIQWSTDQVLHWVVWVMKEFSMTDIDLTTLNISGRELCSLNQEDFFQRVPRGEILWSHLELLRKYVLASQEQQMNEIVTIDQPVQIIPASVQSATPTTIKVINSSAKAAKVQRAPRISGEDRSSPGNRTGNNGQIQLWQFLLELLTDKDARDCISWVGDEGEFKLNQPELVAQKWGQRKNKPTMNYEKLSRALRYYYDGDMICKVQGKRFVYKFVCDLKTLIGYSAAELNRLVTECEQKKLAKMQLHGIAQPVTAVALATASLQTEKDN
How it was run: as §1

ERG = target: T4, ERG (Homo sapiens, UniProt P11308 1-479); conditions: protein: recombinant; tags: N-terminal GST; dsDNA, one strand shown
T4 sequence: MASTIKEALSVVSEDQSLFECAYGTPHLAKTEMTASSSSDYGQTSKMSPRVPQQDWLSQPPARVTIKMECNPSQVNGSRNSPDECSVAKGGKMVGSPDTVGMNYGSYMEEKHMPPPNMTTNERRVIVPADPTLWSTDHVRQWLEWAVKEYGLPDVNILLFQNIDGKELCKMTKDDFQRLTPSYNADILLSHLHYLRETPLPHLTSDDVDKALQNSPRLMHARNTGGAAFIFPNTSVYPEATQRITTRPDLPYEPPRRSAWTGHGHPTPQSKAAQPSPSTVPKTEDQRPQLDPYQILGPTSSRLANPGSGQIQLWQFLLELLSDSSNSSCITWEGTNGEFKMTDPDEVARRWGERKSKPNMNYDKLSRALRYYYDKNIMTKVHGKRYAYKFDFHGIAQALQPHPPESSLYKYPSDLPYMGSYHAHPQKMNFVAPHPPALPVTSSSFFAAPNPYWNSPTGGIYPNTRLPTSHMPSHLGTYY
How it was run: as §1

ELF1 = ELF1 (Homo sapiens, UniProt P32519 1-619); conditions: protein: recombinant; tags: N-terminal GST; dsDNA, one strand shown
Chain of ELF1 (P32519 whole entry): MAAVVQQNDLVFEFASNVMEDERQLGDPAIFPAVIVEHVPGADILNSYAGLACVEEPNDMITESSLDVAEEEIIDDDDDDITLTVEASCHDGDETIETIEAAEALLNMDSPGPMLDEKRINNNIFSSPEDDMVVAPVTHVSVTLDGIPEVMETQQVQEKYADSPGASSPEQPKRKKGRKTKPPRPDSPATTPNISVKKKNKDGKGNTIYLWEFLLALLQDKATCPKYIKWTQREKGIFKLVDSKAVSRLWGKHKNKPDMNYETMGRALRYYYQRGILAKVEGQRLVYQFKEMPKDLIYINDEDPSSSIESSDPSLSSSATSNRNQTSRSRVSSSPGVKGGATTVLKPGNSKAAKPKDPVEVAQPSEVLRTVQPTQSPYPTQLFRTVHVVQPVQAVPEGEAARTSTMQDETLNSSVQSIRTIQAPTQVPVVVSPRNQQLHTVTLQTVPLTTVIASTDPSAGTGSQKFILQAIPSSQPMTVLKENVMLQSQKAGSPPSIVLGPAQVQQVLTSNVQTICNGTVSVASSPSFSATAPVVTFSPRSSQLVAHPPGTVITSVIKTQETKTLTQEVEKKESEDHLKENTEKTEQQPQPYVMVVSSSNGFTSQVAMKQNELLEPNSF
How it was run: as §1

EHF = target: T5, EHF (Homo sapiens, UniProt Q9NZC4 1-300); conditions: protein: recombinant; tags: N-terminal GST; dsDNA, one strand shown
T5 sequence: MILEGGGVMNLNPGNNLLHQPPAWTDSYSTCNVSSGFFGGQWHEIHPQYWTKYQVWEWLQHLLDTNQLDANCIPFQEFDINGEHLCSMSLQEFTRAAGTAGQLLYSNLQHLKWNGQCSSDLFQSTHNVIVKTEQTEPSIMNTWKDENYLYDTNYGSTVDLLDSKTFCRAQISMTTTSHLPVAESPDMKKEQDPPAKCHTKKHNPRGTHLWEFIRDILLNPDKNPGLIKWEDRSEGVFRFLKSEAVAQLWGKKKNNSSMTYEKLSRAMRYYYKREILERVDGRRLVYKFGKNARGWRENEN
How it was run: as §1

SPI1 = SPI1 (Homo sapiens, UniProt P17947 1-270); conditions: protein: recombinant; tags: N-terminal GST; dsDNA, one strand shown
How it was run: as §1

SPIB = SPIB (Homo sapiens, UniProt Q01892 1-262); conditions: protein: recombinant; tags: N-terminal GST; dsDNA, one strand shown
Chain of SPIB (Q01892 whole entry): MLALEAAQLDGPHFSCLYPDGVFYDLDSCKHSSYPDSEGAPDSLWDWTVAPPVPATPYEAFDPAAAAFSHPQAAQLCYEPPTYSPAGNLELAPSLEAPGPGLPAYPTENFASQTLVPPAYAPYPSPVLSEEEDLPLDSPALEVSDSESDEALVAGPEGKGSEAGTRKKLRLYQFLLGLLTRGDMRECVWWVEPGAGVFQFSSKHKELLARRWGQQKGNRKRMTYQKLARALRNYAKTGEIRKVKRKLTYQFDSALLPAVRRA
How it was run: as §1

ELK3 = target: T6, ELK3 (Homo sapiens, UniProt P41970 1-407); conditions: protein: recombinant; tags: N-terminal GST; dsDNA, one strand shown
T6 sequence: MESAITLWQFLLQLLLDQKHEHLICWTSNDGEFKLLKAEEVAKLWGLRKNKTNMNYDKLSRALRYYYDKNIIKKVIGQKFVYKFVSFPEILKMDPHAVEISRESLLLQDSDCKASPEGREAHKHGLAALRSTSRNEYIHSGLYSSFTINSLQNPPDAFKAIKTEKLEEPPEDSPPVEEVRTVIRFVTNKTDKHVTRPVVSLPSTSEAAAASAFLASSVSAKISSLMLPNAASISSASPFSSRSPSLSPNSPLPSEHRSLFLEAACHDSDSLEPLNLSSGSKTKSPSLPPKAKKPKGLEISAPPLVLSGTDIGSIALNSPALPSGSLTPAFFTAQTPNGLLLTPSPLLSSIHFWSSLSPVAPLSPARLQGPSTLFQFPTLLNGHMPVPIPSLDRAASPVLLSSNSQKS
How it was run: as §1

FEV = target: T7, FEV (Homo sapiens, UniProt Q99581 1-238); conditions: protein: recombinant; tags: N-terminal GST; dsDNA, one strand shown
T7 sequence: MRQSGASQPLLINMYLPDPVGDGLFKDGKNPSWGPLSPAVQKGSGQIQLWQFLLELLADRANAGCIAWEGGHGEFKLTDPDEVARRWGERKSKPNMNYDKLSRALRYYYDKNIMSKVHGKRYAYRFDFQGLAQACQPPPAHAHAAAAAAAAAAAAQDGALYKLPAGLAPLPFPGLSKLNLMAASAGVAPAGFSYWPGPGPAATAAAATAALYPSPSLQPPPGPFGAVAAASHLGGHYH
How it was run: as §1

ETV5 = ETV5 (Homo sapiens, UniProt P41161 1-510); conditions: protein: recombinant; tags: N-terminal GST; dsDNA, one strand shown
Chain of ETV5 (P41161 whole entry): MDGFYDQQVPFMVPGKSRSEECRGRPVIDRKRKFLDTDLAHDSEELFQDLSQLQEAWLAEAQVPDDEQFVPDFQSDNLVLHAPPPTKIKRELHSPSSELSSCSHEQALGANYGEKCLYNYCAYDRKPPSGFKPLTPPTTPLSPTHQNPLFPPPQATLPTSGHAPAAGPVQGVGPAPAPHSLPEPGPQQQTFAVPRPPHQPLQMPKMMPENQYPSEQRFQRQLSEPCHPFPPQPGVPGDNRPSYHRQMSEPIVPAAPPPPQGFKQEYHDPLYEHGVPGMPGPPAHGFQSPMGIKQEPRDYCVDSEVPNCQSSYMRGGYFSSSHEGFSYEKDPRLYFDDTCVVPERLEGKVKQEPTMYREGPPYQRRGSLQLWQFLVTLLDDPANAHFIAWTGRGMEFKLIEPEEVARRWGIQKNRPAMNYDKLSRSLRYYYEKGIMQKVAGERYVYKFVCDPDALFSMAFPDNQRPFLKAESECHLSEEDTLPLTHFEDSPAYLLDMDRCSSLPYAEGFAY
How it was run: as §1

HSF1 = HSF1 (Homo sapiens, UniProt Q00613 1-529); conditions: protein: recombinant; tags: N-terminal GST; chain copies: 3; dsDNA, one strand shown
Chain of HSF1 (Q00613 whole entry): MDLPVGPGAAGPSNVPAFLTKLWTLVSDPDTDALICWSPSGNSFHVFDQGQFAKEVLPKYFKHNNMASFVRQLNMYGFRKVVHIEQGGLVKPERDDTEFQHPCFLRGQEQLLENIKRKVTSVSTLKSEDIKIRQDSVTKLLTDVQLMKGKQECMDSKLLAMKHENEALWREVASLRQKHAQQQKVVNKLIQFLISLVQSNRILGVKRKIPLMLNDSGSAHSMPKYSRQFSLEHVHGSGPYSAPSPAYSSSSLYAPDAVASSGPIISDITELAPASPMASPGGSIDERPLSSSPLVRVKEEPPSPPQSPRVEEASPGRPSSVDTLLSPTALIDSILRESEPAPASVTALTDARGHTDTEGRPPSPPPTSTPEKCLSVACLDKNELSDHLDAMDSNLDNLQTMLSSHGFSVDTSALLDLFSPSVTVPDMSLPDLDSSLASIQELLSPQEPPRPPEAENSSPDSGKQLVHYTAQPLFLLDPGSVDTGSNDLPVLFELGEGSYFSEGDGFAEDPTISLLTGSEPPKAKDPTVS
How it was run: as §1

SPIC = target: T8, SPIC (Homo sapiens, UniProt Q8N5J4 1-248); conditions: protein: recombinant; tags: N-terminal GST; dsDNA, one strand shown
T8 sequence: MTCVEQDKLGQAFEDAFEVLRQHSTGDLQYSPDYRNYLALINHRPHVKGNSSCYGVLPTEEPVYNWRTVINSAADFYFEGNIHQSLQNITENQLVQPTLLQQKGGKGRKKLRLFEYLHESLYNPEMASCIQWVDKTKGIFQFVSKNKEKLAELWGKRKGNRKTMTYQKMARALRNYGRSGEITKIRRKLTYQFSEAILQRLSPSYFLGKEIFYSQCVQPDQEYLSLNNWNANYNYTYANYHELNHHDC
How it was run: as §1

ELF4 = ELF4 (Homo sapiens, UniProt Q99607 1-663); conditions: protein: recombinant; tags: N-terminal GST; dsDNA, one strand shown
Chain of ELF4 (Q99607 whole entry): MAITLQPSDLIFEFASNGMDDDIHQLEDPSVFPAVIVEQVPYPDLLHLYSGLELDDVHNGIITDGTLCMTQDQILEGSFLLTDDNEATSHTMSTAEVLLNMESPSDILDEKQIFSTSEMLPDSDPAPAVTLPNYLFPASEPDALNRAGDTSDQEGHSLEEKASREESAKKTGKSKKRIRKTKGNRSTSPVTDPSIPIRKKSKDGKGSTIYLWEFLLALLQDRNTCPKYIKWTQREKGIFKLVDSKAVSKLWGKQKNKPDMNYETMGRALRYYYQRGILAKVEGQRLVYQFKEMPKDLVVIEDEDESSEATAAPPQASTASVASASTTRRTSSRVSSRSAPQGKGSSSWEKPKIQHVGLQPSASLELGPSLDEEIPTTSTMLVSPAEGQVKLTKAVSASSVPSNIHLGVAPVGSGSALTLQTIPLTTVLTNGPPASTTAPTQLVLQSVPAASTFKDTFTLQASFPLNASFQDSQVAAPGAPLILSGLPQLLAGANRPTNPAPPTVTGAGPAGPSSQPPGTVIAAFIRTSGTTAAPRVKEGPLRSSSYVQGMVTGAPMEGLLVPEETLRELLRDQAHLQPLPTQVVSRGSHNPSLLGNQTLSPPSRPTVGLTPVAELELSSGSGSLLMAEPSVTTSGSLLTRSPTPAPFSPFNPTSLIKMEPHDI
How it was run: as §1

ELK4 = target: T9, ELK4 (Homo sapiens, UniProt P28324-2 1-405); conditions: protein: recombinant; tags: N-terminal GST; dsDNA, one strand shown
T9 sequence: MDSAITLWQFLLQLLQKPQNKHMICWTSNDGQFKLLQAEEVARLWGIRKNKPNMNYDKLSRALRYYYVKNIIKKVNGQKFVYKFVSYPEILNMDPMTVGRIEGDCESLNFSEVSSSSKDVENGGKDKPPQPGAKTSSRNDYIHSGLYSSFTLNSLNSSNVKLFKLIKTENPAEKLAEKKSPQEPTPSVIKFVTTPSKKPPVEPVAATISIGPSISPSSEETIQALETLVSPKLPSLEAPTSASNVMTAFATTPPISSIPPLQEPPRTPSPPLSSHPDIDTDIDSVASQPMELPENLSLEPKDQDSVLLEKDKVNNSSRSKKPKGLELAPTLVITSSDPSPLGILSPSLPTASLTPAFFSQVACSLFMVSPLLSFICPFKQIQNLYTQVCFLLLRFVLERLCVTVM
How it was run: as §1

ETV2 = target: T10, ETV2 (Homo sapiens, UniProt O00321 1-342); conditions: protein: recombinant; tags: N-terminal GST; dsDNA, one strand shown
T10 sequence: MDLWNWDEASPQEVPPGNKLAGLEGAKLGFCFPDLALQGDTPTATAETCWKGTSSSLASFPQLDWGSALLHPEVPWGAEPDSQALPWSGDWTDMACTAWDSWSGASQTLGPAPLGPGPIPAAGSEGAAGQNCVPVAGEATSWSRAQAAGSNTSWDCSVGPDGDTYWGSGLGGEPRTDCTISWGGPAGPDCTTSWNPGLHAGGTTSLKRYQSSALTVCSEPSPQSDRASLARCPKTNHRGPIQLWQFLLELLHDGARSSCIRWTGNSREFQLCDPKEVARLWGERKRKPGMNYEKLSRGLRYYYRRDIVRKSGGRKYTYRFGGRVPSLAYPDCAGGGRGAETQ
How it was run: as §1

ELF3 = target: T11, ELF3 (Homo sapiens, UniProt P78545 1-371); conditions: protein: recombinant; tags: N-terminal GST; dsDNA, one strand shown
T11 sequence: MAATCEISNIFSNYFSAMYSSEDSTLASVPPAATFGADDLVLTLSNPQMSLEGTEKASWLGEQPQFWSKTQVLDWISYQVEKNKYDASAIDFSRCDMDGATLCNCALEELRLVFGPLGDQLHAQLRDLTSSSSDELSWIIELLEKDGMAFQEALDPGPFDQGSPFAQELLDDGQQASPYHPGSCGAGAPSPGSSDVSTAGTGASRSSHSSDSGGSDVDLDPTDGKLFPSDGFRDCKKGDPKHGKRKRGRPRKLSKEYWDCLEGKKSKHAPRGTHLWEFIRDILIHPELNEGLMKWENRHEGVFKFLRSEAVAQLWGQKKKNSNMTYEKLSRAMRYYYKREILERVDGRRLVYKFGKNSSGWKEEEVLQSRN
How it was run: as §1

CRX = CRX (Homo sapiens, UniProt O43186 1-299); conditions: protein: recombinant; tags: N-terminal GST; dsDNA, one strand shown
Chain of CRX (O43186 whole entry): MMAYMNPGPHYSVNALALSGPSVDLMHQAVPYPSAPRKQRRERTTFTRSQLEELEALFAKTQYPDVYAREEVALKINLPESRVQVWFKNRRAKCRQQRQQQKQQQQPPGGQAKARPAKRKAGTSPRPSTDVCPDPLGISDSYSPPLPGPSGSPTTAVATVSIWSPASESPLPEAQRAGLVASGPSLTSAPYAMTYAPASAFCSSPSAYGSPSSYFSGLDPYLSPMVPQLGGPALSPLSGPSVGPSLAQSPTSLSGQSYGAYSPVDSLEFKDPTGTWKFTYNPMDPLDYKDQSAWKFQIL
How it was run: as §1

ETV1 = ETV1 (Homo sapiens, UniProt P50549 1-477); conditions: protein: recombinant; tags: N-terminal GST; dsDNA, one strand shown
Chain of ETV1 (P50549 whole entry): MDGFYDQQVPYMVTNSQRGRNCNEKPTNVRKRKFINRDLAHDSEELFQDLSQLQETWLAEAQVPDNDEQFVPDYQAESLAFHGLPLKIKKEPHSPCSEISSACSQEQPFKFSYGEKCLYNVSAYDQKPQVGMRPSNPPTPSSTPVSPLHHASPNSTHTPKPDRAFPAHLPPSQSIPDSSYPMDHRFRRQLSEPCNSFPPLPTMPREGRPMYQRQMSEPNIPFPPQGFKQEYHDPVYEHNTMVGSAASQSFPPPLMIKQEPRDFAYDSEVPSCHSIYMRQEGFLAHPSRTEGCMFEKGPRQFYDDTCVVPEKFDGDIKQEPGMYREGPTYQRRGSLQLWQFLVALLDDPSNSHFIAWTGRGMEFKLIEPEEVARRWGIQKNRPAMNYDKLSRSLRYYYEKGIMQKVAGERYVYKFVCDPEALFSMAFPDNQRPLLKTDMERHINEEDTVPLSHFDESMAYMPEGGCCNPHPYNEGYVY
How it was run: as §1

TGCATT
binding signal (FLI1): 1.34 fold enrichment (6-mer frequency, TF over GST control) | binding signal (ELK1): 1.34 fold enrichment (6-mer frequency, TF over GST control) | binding signal (GABPA): 1.37 fold enrichment (6-mer frequency, TF over GST control) | binding signal (ERG): 1.24 fold enrichment (6-mer frequency, TF over GST control) | binding signal (ELF1): 1.33 fold enrichment (6-mer frequency, TF over GST control) | binding signal (EHF): 1.3 fold enrichment (6-mer frequency, TF over GST control) | binding signal (SPI1): 1.31 fold enrichment (6-mer frequency, TF over GST control) | binding signal (SPIB): 1.34 fold enrichment (6-mer frequency, TF over GST control) | binding signal (ELK3): 1.35 fold enrichment (6-mer frequency, TF over GST control) | binding signal (FEV): 1.38 fold enrichment (6-mer frequency, TF over GST control) | binding signal (ETV5): 1.3 fold enrichment (6-mer frequency, TF over GST control) | binding signal (HSF1): 1.24 fold enrichment (6-mer frequency, TF over GST control) | binding signal (SPIC): 1.44 fold enrichment (6-mer frequency, TF over GST control) | binding signal (ELF4): 1.36 fold enrichment (6-mer frequency, TF over GST control) | binding signal (ELK4): 1.38 fold enrichment (6-mer frequency, TF over GST control) | binding signal (ETV2): 1.39 fold enrichment (6-mer frequency, TF over GST control) | binding signal (ELF3): 1.49 fold enrichment (6-mer frequency, TF over GST control) | binding signal (CRX): 1.32 fold enrichment (6-mer frequency, TF over GST control) | binding signal (ETV1): 1.32 fold enrichment (6-mer frequency, TF over GST control)
